This is a sample that favours compounds with a hit; in the whole collection about 1.7% have one here.
MazF activator: activators of E. coli MazEF toxin-antitoxin RNase, primary screen, biochemical, fluorescence, uHTS; 0.32% of 350,000 active; activation, % at 20 µM; Endoribonuclease toxin MazF (Escherichia coli (strain K12)), P0AE70; FAM/BHQ RNA-DNA oligo cleavage fluorescence, 5 h; in the data active = activation above about 50%
Target sequence (P0AE70 whole entry, looked up): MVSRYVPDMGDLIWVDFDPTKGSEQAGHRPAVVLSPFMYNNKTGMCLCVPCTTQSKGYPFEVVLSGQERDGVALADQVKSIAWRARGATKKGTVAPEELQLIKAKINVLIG
Vc quorum ag: inducers of Vibrio cholerae quorum light production without autoinducers, primary screen, BH1578 luxS cqsA deficient, single point; activation, % at 18.7 µM; 0.16% of 350,000 active; V. cholerae BH1578 lux reporter, luminescence, 6 h; in the data active = activation mostly above about 9.7%, no sharp cut-off
BJeLR lethal: MLPCN primary cell-based screen for lethality selective to Ras in HRASV12 cells | BJeLR (HRASV12) viability, CellTiter-Glo ATP luminescence, 48 h | 0.17% of 300,000 active | inhibition, % (no concentration beside the values) | AID 1554, 2009; in the data active = inhibition above about 50%
3CLpro inhibitor: SARS-CoV 3CLpro protease inhibitors, primary screen, biochemical, quenched FRET; Replicase polyprotein 1ab (Severe acute respiratory syndrome coronavirus), P0C6X7; recombinant SARS-CoV 3CLpro, quenched FRET peptide cleavage; inhibition, % at 6 µM; 0.14% of 290,000 active; in the data active = inhibition above about 12%
DUSP3 inh: VHR1 phosphatase inhibitors, primary screen, biochemical, absorbance, uHTS; Dual specificity protein phosphatase 3 (Homo sapiens), P51452; recombinant VHR phosphatase, pNPP absorbance; inhibition, % at 13.3 µM; 0.52% of 290,000 active; in the data active = inhibition above about 50%
Target sequence (P51452 whole entry, looked up): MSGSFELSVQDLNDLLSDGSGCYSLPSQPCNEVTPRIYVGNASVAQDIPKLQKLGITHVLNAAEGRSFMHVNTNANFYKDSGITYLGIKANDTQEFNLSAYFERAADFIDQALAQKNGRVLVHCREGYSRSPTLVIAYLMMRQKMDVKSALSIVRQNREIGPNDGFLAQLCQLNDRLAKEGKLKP
PfHsp40 yeast: rescue of yeast from PfHsp40 toxicity, primary screen, S. cerevisiae, ATP luminescence; AID 504582, 2011; S. cerevisiae expressing PfHsp40, growth rescue; growth rescue, % at 12.5 µM; 0.68% of 340,000 active; in the data active = growth rescue above about 28%, passing the limit was not always enough;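 also: yeast W303a lacking pdr1 and pdr3 grown in galactose medium; growth measured after three days at 30 °C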
* hit, by the source's call.

`O=C(CCCNC(=O)c1ccc(Cl)cc1)OCc1cccc(Br)c1` gave MazF activator 1, Vc quorum ag inactive, BJeLR lethal -1 and PfHsp40 yeast 277*.
For O=C1COc2ccccc2N1Cc1ccccc1Cl the results were MazF activator 0, Vc quorum ag 17*, BJeLR lethal 6, 3CLpro inhibitor 1, DUSP3 inh 37 and PfHsp40 yeast 50*.
Screening Cc1ccc(Nc2nc(N3CCOCC3)nc(N3CCOCC3)n2)cc1 returned MazF activator 2, Vc quorum ag 0, BJeLR lethal -4, 3CLpro inhibitor 1, DUSP3 inh 51* and PfHsp40 yeast -2.
CC1=CC2=NC(=O)/C(=C\c3cccn3CCOc3cccc(C)c3)C(=N)N2O1 was read as MazF activator -1, Vc quorum ag 0, BJeLR lethal 3, 3CLpro inhibitor 0, DUSP3 inh 7 and PfHsp40 yeast 44*.
`CSc1ccccc1OCc1cc(C(=O)N2CCN(Cc3nccn3C)CC2)no1` gave MazF activator 4, Vc quorum ag inactive, BJeLR lethal 14, 3CLpro inhibitor 7, DUSP3 inh -3 and PfHsp40 yeast -1.
For Cc1sc2ncnc(N/N=C/c3ccccc3O)c2c1C the results were MazF activator -11, Vc quorum ag 0, BJeLR lethal 81*, 3CLpro inhibitor 3, DUSP3 inh 2 and PfHsp40 yeast -1.
CC(=O)Nc1cncc(-c2cccc(C(=O)N(C)C)c2)n1 was read as Vc quorum ag inactive.
`CCCCc1ccc(NC(=O)COC(=O)c2ccc3ncsc3c2)cc1` gave MazF activator -5 and Vc quorum ag inactive.
`Cc1ccc2cc(CN(Cc3ccco3)C(=O)c3cccs3)c(=O)[nH]c2c1` gave MazF activator 7, BJeLR lethal 37, 3CLpro inhibitor 6, DUSP3 inh 6 and PfHsp40 yeast 42*.
Oc1ccc(Br)cc1-c1cc(-c2ccccc2)n[nH]1 was read as MazF activator 24, Vc quorum ag inactive, BJeLR lethal 0, 3CLpro inhibitor 6, DUSP3 inh -5 and PfHsp40 yeast 21.
`O=C(O)CN1C(=O)/C(=C\c2ccccc2OCc2ccc(Cl)cc2Cl)SC1=S` gave MazF activator -10, Vc quorum ag 0, BJeLR lethal 6, 3CLpro inhibitor -1, DUSP3 inh 18 and PfHsp40 yeast 53*.
O=C(Nc1ccc(Cl)cc1)N1CCCN(c2ccc(C(F)(F)F)cc2[N+](=O)[O-])CC1 was read as MazF activator 7, Vc quorum ag 0, BJeLR lethal 4, 3CLpro inhibitor 5, DUSP3 inh 27 and PfHsp40 yeast 44*.
For C=CCOC(=O)c1ccc(N2CCN(c3ccccc3)CC2)nc1 the results were MazF activator -6, Vc quorum ag 0, BJeLR lethal -13, 3CLpro inhibitor 3 and DUSP3 inh 20.
`COc1ccc(F)cc1-c1cc(C(=O)NCc2ccccc2)[nH]n1` gave Vc quorum ag inactive.
`CCOc1ccccc1N(C)C(=O)c1cn(CC)c(=O)c2cc(OC)c(OC)cc12` gave MazF activator -2, Vc quorum ag inactive, BJeLR lethal 17, 3CLpro inhibitor 4, DUSP3 inh 21 and PfHsp40 yeast -1.
Screening Cc1ccc(OCCn2c(C)c(/C=N/n3cnnc3)c3ccccc32)cc1 returned MazF activator 49, Vc quorum ag 0, BJeLR lethal -10, 3CLpro inhibitor -4, DUSP3 inh 25 and PfHsp40 yeast -1.
Screening COc1cc(/C=C2\SC(=S)N(CC(=O)Nc3cccnc3)C2=O)cc(OC)c1OC returned MazF activator -8, Vc quorum ag 0, BJeLR lethal 0, 3CLpro inhibitor 3, DUSP3 inh 4 and PfHsp40 yeast 1.
Screening COCCCNCC(O)C(F)(F)F (configuration not stated) returned MazF activator 6, Vc quorum ag 0, BJeLR lethal 5, 3CLpro inhibitor 5, DUSP3 inh 14 and PfHsp40 yeast 0.
O=C(c1ccc2c(c1)[nH]c(=S)n1c3ccccc3nc21)N1CCN(c2ncccn2)CC1 was read as MazF activator 91*, Vc quorum ag inactive, BJeLR lethal 1, 3CLpro inhibitor 2, DUSP3 inh 13 and PfHsp40 yeast 0.

Screening data (PubChem BioAssay)
